Results reported in PubChem BioAssay (NCATS).
“And” between values parts separate entries of the source, which are not always exact repeats. Equal entries are not always repeated. Inconclusive results are not listed. The source made the active and inactive calls. Unless noted, calls follow the shape of the dose curve; as a rule, active = well fitted curve in the direction sought with a large enough effect; inconclusive = small, poorly fitted or top-dose-only effect, or another doubt; inactive = no such curve, though single readings can be large; an effect the other way counts as inactive or inconclusive.

How the values were obtained:
OV90 = experiment: Primary qHTS to identify gynecologic anti-cancer compounds using libraries of approved drugs and bioactive compounds (AID 1345084); details: Gynecologic cancer cell panel viability, ATPlite luminescence, 48 h; series mostly up to 57.5 µM; also: nearly all actives have a fitted effect of over 55% in size; also: potency is read from the fitted curve at half-maximal effect
Procedure, shortened: (§1)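 Five-concentration response, 48 h; readout is ATP-driven luciferase luminescence.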

PA-1 = experiment: as above; details: Gynecologic cancer cell panel viability, ATPlite luminescence, 48 h; series mostly up to 57.5 µM
Procedure, shortened: as §1

SKOV3 = experiment: as above; details: Gynecologic cancer cell panel viability, ATPlite luminescence, 48 h; series mostly up to 57.5 µM
Procedure, shortened: as §1

Tov-21-G = experiment: as above; details: Gynecologic cancer cell panel viability, ATPlite luminescence, 48 h; series mostly up to 57.5 µM
Procedure, shortened: as §1

Tov112D = experiment: as above; details: Gynecologic cancer cell panel viability, ATPlite luminescence, 48 h; series mostly up to 57.5 µM
Procedure, shortened: as §1

[1] = Drug repurposing screens with cells derived from glioblastoma tumor samples (AID 1345199); details: GBM patient neurospheres viability, ATP luminescence, 48 h; also: nearly all actives have a fitted effect of over 40% in size; also: potency is read from the fitted curve at half-maximal effect; as to activity, negative = cell killing: % is scaled to controls: 0 for no effect and ±100 for the full control effect
Procedure, shortened: (§2)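 Four patient lines of CD133+ GBM neurospheres were screened at several concentrations; hits were retested in those lines plus three slower-growing GBM lines, using 48-hour treatment and ATP-based viability.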

astro = experiment: as above; details: viability, ATP luminescence, 48 h; series mostly up to 45.9 µM
Procedure, shortened: as §2

[2] = biological target: Nuclear receptor subfamily 1 group I member 2 (Rattus norvegicus) (UniProt Q9R1A7); experiment: qHTS assay for small molecule activators of the rat pregnane X receptor (rPXR) signaling pathway (AID 651751; call rule not given here; also: 0% is about no effect); details: rPXR reporter cells, luciferase (One-Glo), 24 h
Nuclear receptor subfamily 1 group I member 2 (Rattus norvegicus), sequence (Q9R1A7 whole entry, looked up): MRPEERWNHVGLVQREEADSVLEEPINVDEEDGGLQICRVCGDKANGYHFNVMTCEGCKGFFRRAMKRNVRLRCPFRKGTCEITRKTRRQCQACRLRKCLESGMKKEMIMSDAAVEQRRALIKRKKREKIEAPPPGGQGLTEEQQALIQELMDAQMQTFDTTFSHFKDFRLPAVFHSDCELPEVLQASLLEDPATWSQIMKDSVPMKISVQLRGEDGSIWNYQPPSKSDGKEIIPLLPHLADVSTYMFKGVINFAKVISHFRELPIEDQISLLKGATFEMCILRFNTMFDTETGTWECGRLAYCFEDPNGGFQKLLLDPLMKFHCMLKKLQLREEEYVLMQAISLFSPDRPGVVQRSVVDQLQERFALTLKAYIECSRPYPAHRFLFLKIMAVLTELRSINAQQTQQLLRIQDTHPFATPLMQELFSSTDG

[3] = qHTS assay for small molecule activators of the human pregnane X receptor (PXR) signaling pathway (AID 720659; call rule not given here; also: 0% is about no effect); details: DPX-2 HepG2 CYP3A4-luciferase, 24 h; series mostly up to 92.3 µM
[4] = qHTS assay to identify inhibitors of the type 1 interferon - major histocompatibility complex class I in skeletal muscle: Counter screen cell viability and HiBit confirmation (AID 1347412); details: iHSKM muscle cells + IFN-b, HiBiT or CellTiter-Glo, 24 h; Potency: HiBiT; Viability, at 45.9 µM (top of the series); also: nearly all actives have a fitted effect of over 60% in size; also: potency is read from the fitted curve at half-maximal effect
Text: Assay Submitter (PI): Travis B. Kinder Ph.D. & James Inglese Ph.D. Assay Development and Screening Technology Laboratory (ADST) National Center for Advancing Translational Sciences (NCATS), Rockville, MD National Institute of Health (NIH), Bethesda, Maryland Idiopathic inflammatory myopathies, collectively referred to as myositis, are a group of rare autoimmune diseases characterized by skeletal muscle inflammation, weakness, and usually accompanied by systemic pathologies of the skin, lungs, or vasculature. Current immunosuppressive therapies and glucocorticoids are often not curative and are accompanied by harsh side effects, especially in children with juvenile myositis. We initiated a drug repurposing and development program to identify more targeted, less toxic therapeutics to treat myositis. Although its cause is not known, muscle from a subset of patients have an abundance of the inflammatory type 1 interferon (IFN) and a down-stream product major histocompatibility complex class I (MHC class I), which are both thought to contribute to damage and weakness. We conducted quantitative high throughput screening on 6,576 compounds (4,679 unique) through a series of cell-based assays to identify those that inhibit the IFN-stimulated expression of MHC class I in muscle precursor cells (myoblasts). The compound identification and evaluation strategy utilized a primary screen with reporter-tagged MHC class I in genome-engineered myoblasts, ATP content counter screen for viability, HLA-ABC immunofluorescence secondary screen, and HLA-B RT-qPCR tertiary screen. The primary screen utilized CRISPR/Cas9 genome-engineering of immortalized human myoblasts, C25cl48, where a pro-luminescent reporter HiBit was fused to the C-terminus of endogenous MHC class I allele HLA-B*08:01 (HLA-B HiBit myoblasts). HiBit is an 11 amino acid fragment of NanoLuc luminescent reporter (Promega Corporation), and when complexed to the larger LgBit fragment, the reconstituted enzyme produces light in the presence of furimazine substrate (Schwinn et al., 2018). Briefly, HLA-B HiBit myoblasts were plated into 1536-well plates, treated with 4.0 ng/ml human IFN-beta and 650 inhibitory compounds identified from primary screening in a 12-point, 1:3 titration with a high final concentration of 46 uM. Compounds were pinned into duplicate plates, with one for HiBit confirmation and one for ATP content viability assay. After 24 hrs of treatment, cells were assayed by either Nano-Glo HiBiT Lytic Detection System (Promega) or CellTiter Glo (Promega), and luminescence measured by a ViewLux 1430 Ultra HTS (Perkin Elmer). References: Schwinn MK, Machleidt T, Zimmerman K, Eggers CT, Dixon AS, Hurst R, Hall MP, Encell LP, Binkowski BF, Wood K V. 2018. CRISPR-Mediated Tagging of Endogenous Proteins with a Luminescent Peptide. ACS Chem Biol 13:467-474. doi:10.1021/acschembio.7b00549
PROTOCOL TABLE (as described by Inglese et al., 2007) SEQUENCE No. (e.g., 1, 2, 3, etc.); […] (e.g., Cells, Incubation, Reagent, etc.); VALUE; DESCRIPTION 1a; Cells; 5 uL; Use a Multidrop Combi (Thermo Scientific) to seed 300 cells/well into 16 Greiner 1536 well white/solid bottom, high base, TC plates in 5 ul/well of iHSKM growth medium (GM) without dexamethasone into columns 1+2. […]

[5] = at 45.9 µM (top of the series), tumour line B
[6] = at 45.9 µM (top of the series), tumour line D

Cc1ccc(S(=O)(=O)N[C@@H](CCCCN)C(=O)CCl)cc1
inactive: Potency (OV90) | Potency (PA-1) | Potency (SKOV3) | Potency (Tov-21-G) | Potency (Tov112D) | activity, negative = cell killing [1, 5] -22.5% | Potency (astro)

CC(C)(N)Cc1ccc(Cl)cc1
inactive: Potency (OV90) | Potency (PA-1) | Potency (SKOV3) | Potency (Tov-21-G) | Potency (Tov112D) | activity, negative = cell killing [1, 5] -10.8% | activity, negative = cell killing [1, 6] -8.85% | Potency (astro)

NCC(O)c1ccc(O)cc1 (stereo unspecified)
inactive: Potency (OV90) | Potency (PA-1) | Potency (SKOV3) | Potency (Tov-21-G) | Potency (Tov112D) | activity, negative = cell killing [1, 5] -12.4% | activity, negative = cell killing [1, 6] -9.81% | Potency (astro) | max response [2] 2.53% | outcome [3]

O=C1NCN(c2ccccc2)C12CCN(CC1COc3ccccc3O1)CC2 (stereo unspecified)
inactive: Potency (OV90) | Potency (PA-1) | Potency (SKOV3) | Potency (Tov-21-G) | Potency (Tov112D) | activity, negative = cell killing [1, 5] -6.74% | Potency (astro)
active: Potency ([1]; tumour line A) 12.6 µM

C=C1CC[C@@]2(O)[C@H]3Cc4ccc(O)c5c4[C@@]2(CCN3CC2CC2)[C@H]1O5
inactive: Potency (OV90) | Potency (PA-1) | Potency (SKOV3) | Potency (Tov-21-G) | Potency (Tov112D) | activity, negative = cell killing [1, 5] -11% | activity, negative = cell killing [1, 6] 5.06% | Potency (astro)

Cc1cccc(C)c1NC1=NCCCS1
active: Potency ([1]; tumour line A) 17.8 µM
inactive: Potency (OV90) | Potency (PA-1) | Potency (SKOV3) | Potency (Tov-21-G) | Potency (Tov112D) | activity, negative = cell killing [1, 5] -12.3% | Potency (astro)

Cc1ccc2c(c1)C1CN(C)CCC1N2 (stereo unspecified)
inactive: Potency (OV90) | Potency (PA-1) | Potency (SKOV3) | Potency (Tov-21-G) | Potency (Tov112D) | activity, negative = cell killing [1, 5] -7.68% | activity, negative = cell killing [1, 6] -17.4% | Potency (astro)

CC(C)(C)NCC(O)c1cc(Cl)c(N)c(Cl)c1 (stereo unspecified)
inactive: Potency (OV90) | Potency (PA-1) | Potency (SKOV3) | Potency (Tov-21-G) | Potency (Tov112D) | activity, negative = cell killing [1, 5] -4.05% | activity, negative = cell killing [1, 6] -25.9% | Potency (astro)

C[C@H]1O[C@@H](O[C@H]2[C@@H](O)C[C@H](O[C@H]3[C@@H](O)C[C@H](O[C@H]4CC[C@@]5(C)[C@H](CC[C@@H]6[C@@H]5CC[C@]5(C)[C@@H](C7=CC(=O)OC7)CC[C@]65O)C4)O[C@@H]3C)O[C@@H]2C)C[C@H](O)[C@@H]1O
inactive: max response [2] -1.87% | outcome [3]
active: Potency (OV90) 0.708 µM | Potency (PA-1) 282 nM and 126 nM | Potency (SKOV3) 251 nM and 112 nM | Potency (Tov-21-G) 112 nM and 100 nM | Potency (Tov112D) 0.0891 µM | Potency (astro) 0.1 µM | Potency [4] 0.0497 µM

O=C1CC[C@@]2(O)[C@H]3Cc4ccc(O)c5c4[C@@]2(CCN3CC2CC2)[C@H]1O5
inactive: Potency (OV90) | Potency (PA-1) | Potency (SKOV3) | Potency (Tov-21-G) | Potency (Tov112D) | activity, negative = cell killing [1, 5] 1.04% | activity, negative = cell killing [1, 6] -3.21% | Potency (astro)

COc1ccc(C(=O)c2c(C)n(CCN3CCOCC3)c3ccccc23)cc1
inactive: Potency (OV90) | Potency (PA-1) | Potency (Tov-21-G) | Potency (Tov112D) | activity, negative = cell killing [1, 5] -14.8% | activity, negative = cell killing [1, 6] -16% | Potency (astro)

C[C@]12CCC(=O)C(O)=C1CC[C@@H]1[C@@H]2CC[C@]2(C)C(=O)CC[C@@H]12
inactive: Potency (OV90) | Potency (PA-1) | Potency (SKOV3) | Potency (Tov-21-G) | Potency (Tov112D) | Potency (astro) | max response [2] 2.3%

CCC(C(N)=O)N1CCCC1=O (stereo unspecified)
inactive: Potency (OV90) | Potency (PA-1) | Potency (Tov-21-G) | Potency (Tov112D) | activity, negative = cell killing [1, 5] -7.31% | activity, negative = cell killing [1, 6] -6.8% | activity, negative = cell killing ([1]; at 46 µM (top of the series), tumour line A) -24.9% | Potency (astro)

CCOC(=O)C1(c2ccccc2)CCN(CCC(C#N)(c2ccccc2)c2ccccc2)CC1
inactive: Potency (SKOV3) | Potency (Tov-21-G) | Potency (Tov112D)

Clc1ccc(COC(Cn2ccnc2)c2ccc(Cl)cc2Cl)cc1 (stereo unspecified)
active: Potency (OV90) 17.8 µM | Potency (SKOV3) 28.2 µM | Potency ([1]; tumour line A) 2.24 µM | Potency ([1]; tumour line D) 12.6 µM

CO[C@]12CC[C@@]3(C[C@@H]1[C@](C)(O)C(C)(C)C)[C@@H]1Cc4ccc(O)c5c4[C@@]3(CCN1CC1CC1)[C@H]2O5
active: Potency (astro) 31.6 µM

C[C@]12CC[C@H]3[C@@H](CCC4=CC(=O)CC[C@@H]43)[C@@H]1CC[C@@H]2OC(=O)CCc1ccccc1
inactive: Potency (OV90) | Potency (SKOV3) | Potency (Tov-21-G) | Potency (Tov112D)

N#CC(C#N)=Cc1ccc(O)c(O)c1
inactive: Potency (OV90) | Potency (SKOV3) | Potency (Tov112D)

Cc1sc2c(c1C)C(c1ccc(Cl)cc1)=N[C@@H](CC(=O)OC(C)(C)C)c1nnc(C)n1-2
inactive: Potency [4]

C=C(C)[C@H]1Cc2c(ccc3c2O[C@@H]2COc4cc(OC)c(OC)cc4[C@@H]2C3=O)O1
inactive: max response [2] -14.4%
active: Potency (PA-1) 1.26 µM | Potency (SKOV3) 0.282 µM | Potency (Tov-21-G) 3.98 µM | Potency (Tov112D) 1.78 µM | Potency (astro) 0.562 µM

CN(C)CCc1ccc(O)cc1
inactive: Potency (PA-1) | Potency (SKOV3) | Potency (Tov-21-G) | Potency (Tov112D) | activity, negative = cell killing [1, 5] -0.64% | activity, negative = cell killing [1, 6] -12.6% | Potency (astro)

COC[C@H]1OC(=O)c2coc3c2[C@@]1(C)C1=C(C3=O)C2CCC(=O)[C@@]2(C)C[C@H]1OC(C)=O (stereo partly specified)
inactive: Potency (OV90) | Potency (Tov-21-G) | Potency (Tov112D) | Potency [4]

Oc1ccc(Cl)cc1Cc1ccccc1
active: Potency (astro) 35.5 µM
inactive: Potency (PA-1) | Potency (SKOV3) | Potency (Tov-21-G) | Potency (Tov112D) | activity, negative = cell killing [1, 5] -24.8% | max response [2] 0.0184% and 1.61%

c1ccc2c(c1)OCC(C1=NCCN1)O2 (stereo unspecified)
inactive: Potency [4]
active: Potency (PA-1) 15.8 µM | Potency (Tov-21-G) 15.8 µM | Potency (astro) 15.8 µM

FC(F)(F)c1cccc(C2=CCN(CCc3ccc4ccccc4c3)CC2)c1
inactive: Potency (OV90) | Potency (PA-1) | Potency (Tov-21-G) | Potency (Tov112D) | Potency (astro)

CC(C)=CCOc1c2occc2cc2ccc(=O)oc12
inactive: Potency (OV90) | Potency (PA-1) | Potency (Tov-21-G) | Potency (Tov112D) | activity, negative = cell killing [1, 5] -6.14% | activity, negative = cell killing [1, 6] -22.8% | Potency (astro)
active: Potency ([1]; tumour line A) 17.8 µM

COc1ccc(Cc2nccc3cc(OC)c(OC)cc23)cc1OC
inactive: Potency (Tov-21-G) | Potency (Tov112D)
active: Potency (OV90) 11.2 µM | Potency (SKOV3) 25.1 µM | Potency (astro) 10 µM
